Source: PubChem
DT40 TDP1 CPT = DT40-hTDP1 cell growth loss with CPT | chicken DT40 Tdp1-/-;hTDP1 cells + 20 nM CPT, ATP luminescence, 48 h | Potency, µM (top dose mostly 46.2 µM), for the others: at the top dose activity change, negative = growth inhibition, hits mostly inhibitors | actives 12% (n = 420,000) | AID 686979; also: potency is read from the fitted curve at half-maximal effect; nearly all actives have a fitted effect of over 55% in size
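Cell growth measured by CellTiter-Glo luminescence after a minimum 48 h, 37 C compound exposure with 20 nM CPT in Tdp1-knockout DT40 cells stably expressing hTDP1, seeded 400/well; qHTS titration format.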
HT1080NT lethal = kills 2HG-producing HT-1080-NT fibrosarcoma cells; Potency, µM (doses to about 46.1 µM), inactives show top-dose activity, negative = less viability, usual class: cytotoxic; HT-1080-NT fibrosarcoma viability, CellTiter-Glo ATP luminescence, 48 h; actives 1.6% (n = 360,000);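 also: NT is the 2HG producing partner of a matched IDH1 knockdown line; potency is read from the fitted curve at half-maximal effect; 0% = DMSO-treated cells and -100% = media-only wells without cells; nearly all actives have a fitted effect of over 55% in size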
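Toxicity toward the 2HG-producing NT line was scored as %Activity, normalised to DMSO and no-cell wells, from CellTiter-Glo luminescence after 48 hours' treatment.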
HT1080 IDH1KD tx = kills HT-1080 cells with IDH1 knockdown | HT-1080 IDH1 knockdown viability, ATP luminescence, 48 h | Potency, µM (highest dose often 46.1 µM), inactives show at the highest dose activity, negative = toxicity, most hits filed as cytotoxic | actives 2% (n = 360,000) | AID 686971;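 also: potency is read from the fitted curve at half-maximal effect; 0% = DMSO wells and -100% = cell-free medium wells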
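After a 2 h attachment period, IDH1KD HT-1080 cells took pin-transferred compound for 48 h at 37 °C; ATP-based luminescence after 10 min room-temperature reagent incubation reported viability.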
TDP1 cell noCPT = qHTS for Inhibitors of human tyrosyl-DNA phosphodiesterase 1 (TDP1): qHTS in cells in absence of CPT; Potency, µM (series often up to 46.2 µM), inactives show top-dose activity change, negative = growth inhibition, usual class: inhibitors; actives 15% (n = 420,000); AID 686978, 2013; DT40 Tdp1-/- hTDP1 cells, no CPT, ATP luminescence, 48 h; also: potency is read from the fitted curve at half-maximal effect; nearly all actives have a fitted effect of over 55% in size
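No-CPT arm: Tdp1-/-;hTDP1 DT40 cells (400/well) plus compounds, incubated ≥48 hr at 37 °C. Readout CellTiter-Glo luminescence.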
IL1B secr inh = blocks inflammasome-driven IL-1 beta release. THP-1 LPS/ATP IL-1B secretion, AlphaLISA, 16 h; active compounds read low. actives 4.7% (n = 360,000). activity change, % at 57.5 µM; in the data active = activity change below about -50%; inconclusive = mostly about -30% to -49%
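THP-1 cells pretreated 1 hr with compounds (up to 57.5 uM final), then stimulated with LPS (250 ng/mL final) plus ATP (1.25 mM final); secreted IL-1B measured by AlphaLISA after 16 hr, decreased signal indicating inhibition.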
The depositor's hits bear a star; i = inactive; ? = inconclusive; . = no result shown; [ ] = dose if it differs, or a comment. Sampled rows, rich in hits. Any-hit rate of the full collection: about 19%. Unless noted, calls follow the shape of the dose curve; as a rule, active = well fitted curve in the direction sought with a large enough effect; inconclusive = small, poorly fitted or top-dose-only effect, or another doubt; inactive = no such curve, though single readings can be large; an effect the other way counts as inactive or inconclusive. Unless noted, % is scaled to controls: 0 for no effect and ±100 for the full control effect.

SMILES	DT40 TDP1 CPT	HT1080NT lethal	HT1080 IDH1KD tx	TDP1 cell noCPT	IL1B secr inh
COc1ccc(Nc2nc(N)c([N+](=O)[O-])c(NCCO)n2)cc1	-2%	5%	-14%	-24%	.
CCOC1=C2CN(S(=O)(=O)c3ccc(C)cc3)C(c3cccc(Cl)c3)CC2N(S(=O)(=O)c2ccc(Cl)cc2)C(c2ccccc2)C1 (configuration not stated)	?	13%	18%	?	13
Cc1c(Cl)cccc1Nc1nn2c(=O)c3ccc(C(=O)NCCc4ccccc4)cc3nc2s1	8.2µM*	.	.	5.2µM*	.
CCCc1c(-c2cccc(Cl)c2)ncn1Cc1cccc(-c2ccccc2)c1	21µM*	?	23µM*	18µM*	-6
CC(=O)c1ccc(NS(=O)(=O)c2ccc(Br)s2)cc1	-7%	.	.	8%	.
CCCCNC(=O)C[C@@H]1C[C@@]2(C(=O)OC)CCCCC=C2N(Cc2ccccc2)C1=O	?	19%	1%	?	16
CCOC(=O)CNC(=O)Cc1ccc(OC)cc1	-4%	14%	19%	-5%	.
COC(=O)C[C@@H]1C[C@H]2c3cc(NC(=O)C4CCC4)ccc3O[C@H]2[C@@H](CO)O1	-2%	11%	7%	-5%	10
CC(=O)c1c(C)oc2c(Cl)cc(NS(=O)(=O)c3cc(C)c(C)cc3C)cc12	-22%	.	.	?	.
FC(F)C(F)(F)c1cc(-c2ccc(Cl)cc2)n[nH]1	18µM*	?	?	18µM*	.
O=C(NCc1ccco1)c1cc(-c2ccco2)on1	23µM*	-2%	1%	?	-20
COc1ccc(CCNC(=O)[C@@H](NC(=O)c2ccccc2F)C(C)C)cc1OC	5%	5%	9%	-8%	35
CN(C)CCNC(=O)c1ccc(COc2ccc(Cl)cc2Cl)cc1	?	10µM*	?	18µM*	-7
COC(=O)c1ccc(N2CCN(c3ccccc3)CC2)c(NC(=O)C2CC2)c1	21µM*	-1%	-5%	16µM*	44
CCc1ccc(NC(=O)Cn2nnc(C(=O)NCc3ccco3)c2N)cc1	1%	-23%	-10%	13%	17
NC(=O)COc1ccc(/C=N\NC(=O)c2ccc(-c3ccccc3)cc2)cc1	-4%	-5%	6%	0%	i
CCC1CCCCN1S(=O)(=O)c1ccc(C(=O)Nc2nnc(-c3cccs3)o2)cc1 (configuration not stated)	6.3µM*	8.9µM*	14µM*	6.3µM*	33
C#CCN(C[C@@H]1[C@@H](OC(=O)NCc2ccccc2F)[C@@H](OC(=O)NCc2ccccc2F)Cn2c(=O)n(CCCCCC)c(=O)n21)S(=O)(=O)c1ccc(C)cc1	?	-2%	8%	12µM*	?
O=C(NCCCN1CCOCC1)c1ccc2c(c1)N(Cc1cccc(Cl)c1)C(=O)CS2	?	-22%	-18%	16µM*	-8
O=c1c2cc(Cl)ccc2[nH]c(=S)n1Cc1ccccn1	18µM*	11%	8%	?	23
COCCn1c(SCC(=O)Nc2ccccc2C)nc2c(oc3ccccc32)c1=O	-28%	7%	2%	-25%	0
O=C(NC(NC(=S)Nc1c(Cl)cc(Cl)cc1Cl)C(Cl)(Cl)Cl)OCc1ccccc1 (configuration not stated)	?	?	?	16µM*	-58*
COc1ccccc1C(O)(C(=O)NN(C)c1ccccc1)c1ccccc1OC	-13%	14%	16%	-1%	5
Cc1ccc(C(C)C)c(OCCNC(=O)c2ccccc2O)c1	15µM*	?	?	26µM*	-81*
OC[C@@H]1CN(Cc2ccc(-c3ccccc3)cc2)C[C@H](n2cnc3c(Nc4ccccc4)ncnc32)O1	4.1µM*	?	10µM*	?	?
COc1cc(CNCc2ccccc2)ccc1OCC(O)c1ccccc1 (configuration not stated)	-25%	-2%	-1%	?	-7
